HTT ATP protect: Huntington cell model cytoprotection by ATP luminescence; AID 1471; PC12 HTT-Q103 induced, cytoprotection, ATP luminescence, 40 h; 0.14% of 230,000 active; Potency, µM (doses to about 56.4 µM), inactives show cytoprotection (ATP increase), actives largely listed as activators; also: potency is read from the fitted curve at half-maximal effect; % of control where 0% means no effect; nearly all actives have a fitted effect of over 45% in size
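Readout: ATPlite luminescence (ATP level). Model: stable PC12, inducible Htt exon1 Q103-GFP. Inducer: tebufenozide, 100 nM final. Compounds: dose series. No G418 in medium.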
NPSR antagonist: neuropeptide S receptor (human) antagonism, cAMP; CHO-NPSR cells, cAMP TR-FRET, antagonist mode; AID 1461; 1% of 220,000 active; Q6W5P4; Potency, µM (titrated, usually from 38.3 µM), inactives show at the top dose activity change, negative = inhibition, most hits filed as inhibitors; also: potency is read from the fitted curve at half-maximal effect; % is scaled to controls: 0 for no effect and ±100 for the full control effect; nearly all actives have a fitted effect of over 50% in size
Target sequence (Q6W5P4 whole entry, looked up): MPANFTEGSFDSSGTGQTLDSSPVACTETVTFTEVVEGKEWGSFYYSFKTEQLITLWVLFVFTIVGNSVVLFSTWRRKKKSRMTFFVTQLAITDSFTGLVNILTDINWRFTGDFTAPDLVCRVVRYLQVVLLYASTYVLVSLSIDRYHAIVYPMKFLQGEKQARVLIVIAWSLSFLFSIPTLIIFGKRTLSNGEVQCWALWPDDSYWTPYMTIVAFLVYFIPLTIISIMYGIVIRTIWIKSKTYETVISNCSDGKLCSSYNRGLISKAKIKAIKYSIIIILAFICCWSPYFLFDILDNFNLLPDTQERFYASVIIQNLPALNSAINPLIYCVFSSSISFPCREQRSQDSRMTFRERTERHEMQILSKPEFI
IMPase inh: membrane-permeable compound that blocks inositol monophosphatase. P97697. CHO-M1 cells, IP1 accumulation, HTRF TR-FRET ratio. inhibition (IP1 accumulation), % at 46.1 µM. 120,000 tested, under 10 active. AID 901; active = well fitted curve in the direction sought with a large enough effect in the signal ratio, not every such curve was filed as active; inconclusive = small, poorly fitted or top-dose-only effect, or a change in a side signal; inactive = no such curve, though single readings can be large or run the other way; the % refers to the signal ratio;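 also: cells stimulated with carbachol in lithium chloride buffer; plate controls were DMSO basal wells for no effect and reference inhibitor wells for full effect; higher means more IMPase inhibition seen as more IP1 and lower FRET ratio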
Target sequence (P97697 whole entry, looked up): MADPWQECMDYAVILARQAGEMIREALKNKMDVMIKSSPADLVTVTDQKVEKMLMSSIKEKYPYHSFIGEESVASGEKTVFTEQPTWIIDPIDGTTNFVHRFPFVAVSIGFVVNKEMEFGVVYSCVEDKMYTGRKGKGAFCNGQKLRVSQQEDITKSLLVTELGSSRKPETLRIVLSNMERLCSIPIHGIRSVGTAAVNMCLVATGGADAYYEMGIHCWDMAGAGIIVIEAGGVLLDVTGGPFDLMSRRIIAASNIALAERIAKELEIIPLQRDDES
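CHO-M1 cells (CHO stably expressing M1 receptor), compound up to 46 uM final, stimulated with carbachol (50 uM as added) in buffer with 50mM LiCl, pH 7.4, 30 min at 37C. Cytosolic IP1 read by TR-FRET; AC50 from Hill fits.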
HttQ103 aggreg: inhibitors of mutant huntingtin aggregate formation in PC12 cells. 1.1% of 220,000 active. Potency, µM (highest dose often 46.1 µM), for the others: at the highest dose activity change, negative = inhibition, actives largely listed as inhibitors. PC12 HttQ103-GFP aggregates, Acumen cytometry, 40 h. AID 1688; also: potency is read from the fitted curve at half-maximal effect; % is scaled to controls: 0 for no effect and ±100 for the full control effect; nearly all actives have a fitted effect of over 60% in size
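Ecdysone-promoter PC12 model expressing HTT exon 1 Q103 fused to GFP, induced by tebufenozide at 100 nM final. Compounds titrated; aggregates sized 1–25 µm scored on a 488 nm laser cytometer.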
Lamin A splicing: modulators of lamin A splicing; HeLa LMNA splicing GFP/RFP minigene ratio, 48 h; Potency, µM (series often up to 46.1 µM), for the others: top-dose ratio change, negative = inhibition, usual class: inhibitors; 0.01% of 200,000 active; AID 1487; active = well fitted inhibition curve with a large enough effect in the signal ratio, with a control signal flat, not every such curve was filed as active; inconclusive = small, poorly fitted or top-dose-only effect, or effect the other way, or a change in a side signal; the % refers to the signal ratio; also: potency is read from the fitted curve at half-maximal effect; % is scaled to controls: 0 for no effect and ±100 for the full control effect
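S3 HeLa stable clones carrying a lamin A-EGFP splicing minigene plus DsRed2 were seeded at 600 cells/well in Opti-MEM with 2% FBS, pin-dosed and incubated 48 h at 37°C. Acumen cytometry (488 nm) gave the GFP/RFP total-intensity ratio.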
IMPase Li cell: membrane-permeable IMPase blocker, potentiated with lithium. AID 1457. CHO-M1 cells, IP1 TR-FRET (IP-One), carbachol + lithium. 0.35% of 210,000 active. Potency, µM (top dose mostly 59.4 µM), without a hit: at the highest dose activity, negative = IMPase inhibition, most hits filed as inhibitors;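 also: IP1 builds up when IMPase is blocked and the TR-FRET signal falls; potency is read from the fitted curve at half-maximal effect; plate controls were basal vehicle for no effect and high inhibitor control for full effect; nearly all actives have a fitted effect of over 50% in size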
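CHO cells stably expressing M1 receptor (2000/well, cultured 16–30 h) treated 30 min at 37C with compound plus low lithium. Cytosolic IP1 by TR-FRET (665/620 ratio and 620 channel) after 10 min lysis; AC50 by Hill fit.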
* marks the source's active call; other numbers are inactive results; ? = inconclusive; nt = not tested or not shown; ! = not active in a repeat; [ ] = dose if it differs, or a comment. In the library only some 1.6% were active in any assay of this set; here they are far more common. Unless noted, calls follow the shape of the dose curve; as a rule, active = well fitted curve in the direction sought with a large enough effect; inconclusive = small, poorly fitted or top-dose-only effect, or another doubt; inactive = no such curve, though single readings can be large; an effect the other way counts as inactive or inconclusive.

SMILES	HTT ATP protect	NPSR antagonist	IMPase inh	HttQ103 aggreg	Lamin A splicing	IMPase Li cell
O=c1cc(N2CCOCC2)oc2c(-c3ccccc3)cccc12	-106%	-17%[46.1 µM]	-2	nt	16µM*	21%
CCc1c(C)nc2ncnn2c1NCCc1ccc(OC)c(OC)c1	18%[10 µM]	-12%[46.1 µM]	13	10µM*	?	1%
COc1ccc(N(C(=O)CCl)C(C(=O)NC2CCCCC2)c2cccnc2)cc1 (stereo not given)	-72%[10 µM]	-29%	nt	22µM*	?	3%
COc1cc2c(cc1OC)C1(Nc3c-2c(C)nn3-c2ccccc2)C(=O)Nc2ccccc21 (stereo not given)	3.5µM*	-29%[46.1 µM]	0	-5%	20%	23%[38.3 µM]
O=C(/C=C/c1ccco1)NC(=S)Nc1cccc(-c2nc3ccccc3o2)c1	-77%	1.6µM*	1	?	?	7%[38.3 µM]
CC(C)C(=O)NC(c1cccs1)c1cc([N+](=O)[O-])c2cccnc2c1O (stereo not given)	-49%[10 µM]	-11%	-1	2µM*	?	3%
CCOC(=O)c1c(-c2ccc(C)c(C)c2)csc1NC(=O)C1CC=CCC1C(=O)O (stereo not given)	-1%	10µM*	-3	-7%	9%	16%[38.3 µM]
CCN(CC)c1ccc(/C=N/Nc2nc3ccccc3[nH]2)cc1	-4%[10 µM]	5µM*	nt	?	?	3%
O=C(Nc1nc(-c2ccccc2)cs1)c1ccccc1NS(=O)(=O)c1ccc(F)cc1	-72%[10 µM]	?	nt	1.8µM*	?	20%
CCN1CCN(Cc2c(O)ccc3c2O/C(=C\C=C\c2ccccc2)C3=O)CC1	-13%[0.074 µM]	4µM*	nt	-11%	?	8%
Cc1cccc(/C=C/C(=O)c2cc(Br)ccc(=O)c2O)c1	-13%	10µM*	4	-3%	?	17%[38.3 µM]
CN(C)CCCO[C@H]1[C@H]([C@H](O)CO)O[C@H]2OC(C)(C)O[C@@H]21	5%[1.9 µM]	nt	4	nt	nt	nt
Cc1nc2c(=O)n(C)c(=O)n(C)c2nc1Cl	-90%[10 µM]	-31%	nt	10µM*	?	-9%
Cc1cccc(Nc2ncnc3ccccc23)c1	-7%[10 µM]	5%[46.1 µM]	4	13µM*	-21%	16%[38.3 µM]
C=C(C#N)C(=O)OCC	4%	nt	nt	nt	nt	26%
CO/N=C(/C(=O)N[C@@H]1C(=O)N2C(C(=O)O)=CCS[C@H]12)c1csc(N)n1	-9%	nt	nt	-5%	nt	nt
N#CC(c1ccccc1)c1ccc2c(C(F)(F)F)cc(C(F)(F)F)nc2n1 (stereo not given)	-70%	?	17	22µM*	-2%	24%[38.3 µM]
C/C(=N\NC(=O)c1ccn(C)n1)c1cccc(NC(=O)c2ccc(C)s2)c1	nt	-1%	nt	8%	-1%	3%
CCOC(=O)c1c(NC(=O)CSc2nc3cc(Cl)ccc3c(=O)n2Cc2ccco2)sc(C(=O)N(C)C)c1C	-30%[10 µM]	?	-13	7.1µM*	0%	nt
O=C1COc2ccc(-c3csc(=Nc4ccc(OC(F)F)cc4)n3CC3CCCO3)cc2N1 (stereo not given)	-35%	?	3	?	-1%[0.0737 µM]	19%[38.3 µM]
COc1ccc2nc(NC(=O)Nc3ccccc3)sc2c1	-230%	-8%	nt	6%	?	13%
COc1ccc(NC(=O)c2sc3nc(-c4ccc(OC)cc4)cc(C(F)(F)F)c3c2N)cc1	nt	nt	2	nt	nt	nt
Cc1ccc(C(=O)N/N=C/c2cccc(OC(=O)/C=C/c3ccco3)c2)cn1	16%[10 µM]	3%	nt	17%[9.22 µM]	-5%[9.22 µM]	13%
CCSc1nnc(NC(=O)c2cc3c(s2)CCCC3)s1	-20%	0%[46.1 µM]	-14	24%	2%	5.6µM*
Oc1c(C(O)(c2ccccc2)c2ccc3ccccc3c2O)ccc2ccccc12	16%[10 µM]	nt	nt	nt	nt	3%
SMILES	HTT ATP protect	NPSR antagonist	IMPase inh	HttQ103 aggreg	Lamin A splicing	IMPase Li cell
COC(=O)N[C@@H](c1cccc(F)c1)C(C(C)=O)C(=O)OC (stereo not given in full)	-36%	nt	nt	nt	nt	26%
CCCCNc1nc(C)nc2c1nc(-c1ccccc1)n2CC1CCCN1CC (stereo not given)	-31%	nt	nt	nt	nt	7%
O=C(/C=C/c1ccccc1)OCc1cnc(Cl)s1	-26%	-2%	nt	1%	-20%[46 µM]	2%
COc1ccc(C2N=C(N)Nc3nc4ccccc4n32)c(OC)c1OC (stereo not given)	nt	nt	-3	nt	nt	nt
CC(=O)C[C@H](c1ccc([N+](=O)[O-])cc1)c1c(O)c2ccccc2oc1=O	-39%[17.1 µM]	nt	-4[20.6 µM]	9%[20.6 µM]	8%	-14%
CCc1nnc(N/N=C/c2ccc(N3CCC(C)CC3)c([N+](=O)[O-])c2)n1N	-4%[10 µM]	-4%	4	-21%	-2%	0%
Nc1ncnc(NC2CCS(=O)(=O)C2)c1[N+](=O)[O-] (stereo not given)	7%[10 µM]	-1%[7.67 µM]	nt	-19%[9.22 µM]	nt	nt
COc1ccccc1C(=O)Nc1nc(-c2ccc(S(=O)(=O)N3CCOCC3)cc2)cs1	-90%	?	17	2.5µM*	?	1%[38.3 µM]
N#Cc1c2ccc(O)cc2n2ccccc12	-24%	-26%	nt	10µM*	?	6%
N#Cc1c2c(c(-c3ccccc3Cl)[nH]c1=S)CCCC2	1%[10 µM]	?	nt	32%	?	10µM*
COc1ccc(NS(=O)(=O)c2ccc(-n3nnc4ccccc43)c([N+](=O)[O-])c2)cc1	5%	-21%[46.1 µM]	-1	-10%[9.22 µM]	?	-12%[38.3 µM]
CS(=O)(=O)c1ccc(Cn2c3c(c4cc(F)cc(F)c42)CCC[C@H]3CC(=O)O)cc1	?	nt	-3	nt	nt	12%
OCCCNCc1ccncc1	19%[10 µM]	nt	nt	nt	nt	-1%
CCC(=O)NC(=S)Nc1ccc(-c2nc3ccc(C)cc3s2)cc1	-5%[10 µM]	0%[46.1 µM]	0	6%	-11%	nt
Cc1cccc(C(=O)NNC(=O)c2ccccc2)c1	13%[10 µM]	14%	nt	1%	5%	2%
Cc1cccc(N2CCN(C3(c4ccccc4)C(=O)c4ccccc4C3=O)CC2C)c1 (stereo not given)	nt	nt	16	nt	nt	nt
Cc1nnc(NC(=O)CSc2nnnn2Cc2ccccc2)s1	?	-7%[46.1 µM]	-8	0.35µM*	-1%	5%[38.3 µM]
Oc1cccc2c(NC(=S)Nc3ccc(OC(F)F)cc3)cccc12	-21%[10 µM]	1%	nt	13µM*	?	19%
CCCCC/C=C\C/C=C\C/C=C\C=C\C(O)CCCC(=O)O (stereo not given)	-12%	nt	nt	nt	nt	7%
Cn1c([N+](=O)[O-])cnc1N1CCN(c2nncs2)C1=O	29%[10 µM]	-8%	nt	22%[9.22 µM]	nt	nt
O=C(CSc1nncs1)N1c2ccccc2Sc2ccccc21	-7%[1.9 µM]	15%[7.67 µM]	10	-18%	0%	22%[38.3 µM]
COc1ccc(C(=O)c2ccccc2)c(O)c1	-34%[10 µM]	-23%[46.1 µM]	-2	11µM*!	?	11%[38.3 µM]
